In article PMC11062922 (Nature Chemical Biology, 2023) one finds potency estimated from few doses data, which are given here for nine molecules.

One test concerns ABL1. Details: species or system human, MV4-11 + K-562 + COLO205 + SK-N-BE2 + OVCAR-8. As to conditions: read-out: apparent Kd, n = 1.
The subject of the next test is ABL2. Details: species or system human, MV4-11 + K-562 + COLO205 + SK-N-BE2 + OVCAR-8. As to conditions: read-out: apparent Kd, n = 1.
For the next test, the system named is BCR. Details: species or system human, MV4-11 + K-562 + COLO205 + SK-N-BE2 + OVCAR-8. Particulars: read-out: apparent Kd, n = 1.
A further test has as its system GAK. Details: species or system human, MV4-11 + K-562 + COLO205 + SK-N-BE2 + OVCAR-8. Particulars: read-out: apparent Kd, n = 1.
The subject of the next test is HCK. Details: species or system human, MV4-11 + K-562 + COLO205 + SK-N-BE2 + OVCAR-8. As to conditions: read-out: apparent Kd, compound concentrations: 100 nM and 1000 nM (sheet 'Samples'), n = 1.
For another test, the system named is PTK6. Details: species or system human, MV4-11 + K-562 + COLO205 + SK-N-BE2 + OVCAR-8. Particulars: read-out: apparent Kd, n = 1.
The test system of another test is RET. Details: species or system human, MV4-11 + K-562 + COLO205 + SK-N-BE2 + OVCAR-8. Particulars: read-out: apparent Kd, n = 1.
Another test deals with RIPK2. Details: species or system human, MV4-11 + K-562 + COLO205 + SK-N-BE2 + OVCAR-8. As to conditions: read-out: apparent Kd, n = 1.
The next test deals with RIPK3. Details: species or system human, MV4-11 + K-562 + COLO205 + SK-N-BE2 + OVCAR-8. Particulars: read-out: apparent Kd, compound concentrations: 100 nM and 1000 nM (sheet 'Samples'), n = 1.
The next test deals with LCK. Details: species or system human, MV4-11 + K-562 + COLO205 + SK-N-BE2 + OVCAR-8. Particulars: read-out: apparent Kd, n = 1.
In the next test the test system is YES1. Details: species or system human, MV4-11 + K-562 + COLO205 + SK-N-BE2 + OVCAR-8. Particulars: read-out: apparent Kd, n = 1.
For the next test, the system named is FYN. Details: species or system human, MV4-11 + K-562 + COLO205 + SK-N-BE2 + OVCAR-8. As to conditions: read-out: apparent Kd, compound concentrations: 100 nM and 1000 nM (sheet 'Samples'), n = 1.
A further test has as its system CLK1. Details: species or system human, MV4-11 + K-562 + COLO205 + SK-N-BE2 + OVCAR-8. Particulars: read-out: apparent Kd; compound concentrations:100 nM and 1000 nM (sheet 'Samples'); n = 1.
The test system of another test is CLK4. Details: species or system human, MV4-11 + K-562 + COLO205 + SK-N-BE2 + OVCAR-8. Particulars: read-out: apparent Kd; compound concentrations:100 nM and 1000 nM (sheet 'Samples'); n = 1.
A further test deals with Q6ZSR9 (human, UniProt Q6ZSR9). Details: species or system MV4-11 + K-562 + COLO205 + SK-N-BE2 + OVCAR-8. Particulars: read-out: apparent Kd; compound concentrations:100 nM and 1000 nM (sheet 'Samples'); n = 1.
A further test has as its system FRK. Details: species or system human, MV4-11 + K-562 + COLO205 + SK-N-BE2 + OVCAR-8. As to conditions: read-out: apparent Kd; compound concentrations: 100 nM and 1000 nM (sheet 'Samples'), CATDS: 5.5452484233419301E-2; n = 1.
The mark [1] stands for this setting: compound concentrations:100 nM and 1000 nM (sheet 'Samples').

Like-named read-outs stand apart in the source and are kept apart here.

Sequence of Q6ZSR9 (Q6ZSR9 whole entry, looked up): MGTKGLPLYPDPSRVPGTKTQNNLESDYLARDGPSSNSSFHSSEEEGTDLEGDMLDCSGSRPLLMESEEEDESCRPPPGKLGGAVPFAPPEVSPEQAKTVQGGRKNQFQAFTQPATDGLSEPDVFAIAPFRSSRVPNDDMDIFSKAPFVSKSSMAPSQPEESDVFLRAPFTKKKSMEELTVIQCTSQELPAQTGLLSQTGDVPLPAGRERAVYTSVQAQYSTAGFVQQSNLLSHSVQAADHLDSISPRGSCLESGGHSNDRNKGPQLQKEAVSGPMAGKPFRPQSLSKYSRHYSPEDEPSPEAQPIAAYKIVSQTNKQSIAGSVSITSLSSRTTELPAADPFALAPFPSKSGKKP

Consider `Fc1cc(Cl)ccc1Nc1ccnc2cc(-c3ccc(CN4CCOCC4)o3)ccc12` [GW560109X], for which the potency estimated from few doses in the test with ABL1 (compound concentrations: 100 nM and 1000 nM (sheet 'Samples'), CATDS: 5.7871370068112001E-2) was 1.2 µM; with ABL2 (compound concentrations: 100 nM and 1000 nM (sheet 'Samples'), CATDS: 6.6885266429186699E-2), 0.81 µM; with BCR (compound concentrations: 100 nM and 1000 nM (sheet 'Samples'), CATDS: 0.27388815671753503) it was 0.0664 µM; in the test on GAK (compound concentrations: 100 nM and 1000 nM (sheet 'Samples'), CATDS: 5.9630252923923099E-2) it was 1.1 µM; with HCK (CATDS: 5.4118184617509203E-2) it was 1.48 µM; with PTK6 (compound concentrations: 100 nM and 1000 nM (sheet 'Samples'), CATDS: 6.7887281457167797E-2) it was 0.78 µM. The potency estimated from few doses was 0.4 µM in the test with RET (compound concentrations: 100 nM and 1000 nM (sheet 'Samples'), CATDS: 9.1999760709611106E-2); 0.0826 µM with RIPK2 (compound concentrations: 100 nM and 1000 nM (sheet 'Samples'), CATDS: 0.235092034784944); 0.641 µM in the test with RIPK3 (CATDS: 7.3765709446288102E-2).
Turning to `CC(=O)N1CCN(c2ccc(Nc3nccc(-c4sc(C(C)C)nc4-c4cccc(NS(=O)(=O)c5ccccc5)c4)n3)cn2)CC1` [GSK1645872A], the potency estimated from few doses with ABL1 (compound concentrations: 100 nM and 1000 nM (sheet 'Samples'), CATDS: 2.9890665121479899E-2) was 0.746 µM; in the test with ABL2 (compound concentrations: 100 nM and 1000 nM (sheet 'Samples'), CATDS: 6.8030281480511795E-2), 0.166 µM; with BCR (compound concentrations: 100 nM and 1000 nM (sheet 'Samples'), CATDS: 2.6881466096611999E-2), 0.991 µM; in the test on GAK (compound concentrations: 100 nM and 1000 nM (sheet 'Samples'), CATDS: 3.3630312969228401E-2) it was 0.566 µM; in the test with LCK (compound concentrations: 100 nM and 1000 nM (sheet 'Samples'), CATDS: 2.6338913401390801E-2), 1.05 µM; in the test with RIPK2 (compound concentrations: 100 nM and 1000 nM (sheet 'Samples'), CATDS: 3.4620572917050799E-2) it was 0.532 µM. Besides, the potency estimated from few doses in the test on RIPK3 (CATDS: 4.0939196436341502E-2) is 0.381 µM; in the test on YES1 (compound concentrations: 100 nM and 1000 nM (sheet 'Samples'), CATDS: 4.4721674656853803E-2) it was 0.324 µM.
On to `CC(=O)N1CCN(c2ccc(Nc3nccc(-c4sc(C(C)C)nc4-c4cccc(NS(=O)(=O)c5cccc(Cl)c5)c4)n3)cn2)CC1` [GSK1660437A], for which the potency estimated from few doses in the test on ABL2 (compound concentrations: 100 nM and 1000 nM (sheet 'Samples'), CATDS: 7.86907844661483E-2) is 0.351 µM; in the test on FYN (CATDS: 4.41921751489057E-2), 1.12 µM; with GAK (compound concentrations: 100 nM and 1000 nM (sheet 'Samples'), CATDS: 7.8355019854230004E-2) it was 0.353 µM; in the test on LCK (compound concentrations: 100 nM and 1000 nM (sheet 'Samples'), CATDS: 4.6764709487854099E-2) it was 0.973 µM; with RIPK3 (CATDS: 3.6291204942441098E-2), 2.01 µM; in the test on YES1 (compound concentrations: 100 nM and 1000 nM (sheet 'Samples'), CATDS: 4.9089753875203201E-2), 0.868 µM.
Turning to `Cn1cc(-c2cnc(N)c3c(-c4ccc5c(c4)CCN5C(=O)Cc4ccccc4)csc23)cn1` [GSK2593074A], the potency estimated from few doses with ABL1 (setting [1]) is 0.563 µM; in the test with ABL2 (setting [1]), 0.641 µM; with LCK (setting [1]) it was 0.554 µM; in the test with PTK6 (setting [1]) it was 1.34 µM; with RIPK2 (setting [1]), 0.12 µM.
Consider `CC(C)c1nc(-c2cccc(NS(=O)(=O)c3c(F)cccc3F)c2F)c(-c2ccnc(Nc3ccc(N4CCOCC4)nc3)n2)s1` [GSK2008607A], for which the potency estimated from few doses in the test on ABL1 (compound concentrations: 100 nM and 1000 nM (sheet 'Samples'), CATDS: 2.52520437406713E-2) is 0.706 µM; in the test with ABL2 (compound concentrations: 100 nM and 1000 nM (sheet 'Samples'), CATDS: 7.58086527625733E-2) it was 0.101 µM; with BCR (compound concentrations: 100 nM and 1000 nM (sheet 'Samples'), CATDS: 3.4777380085243399E-2), 0.355 µM; in the test with FYN (CATDS: 2.15624347754024E-2) it was 1.09 µM; with GAK (compound concentrations: 100 nM and 1000 nM (sheet 'Samples'), CATDS: 3.3626459583734003E-2), 0.378 µM; with HCK (CATDS: 2.4637154538395101E-2), 0.751 µM. The potency estimated from few doses in the test on LCK (compound concentrations: 100 nM and 1000 nM (sheet 'Samples'), CATDS: 4.60457501367081E-2) was 0.215 µM; in the test on RET (compound concentrations: 100 nM and 1000 nM (sheet 'Samples'), CATDS: 4.3035202568940403E-2), 0.241 µM; with YES1 (compound concentrations: 100 nM and 1000 nM (sheet 'Samples'), CATDS: 2.6088425735390001E-2), 0.653 µM.
Regarding `Cn1cc(-c2ccc3c(c2)CCN3C(=O)Cc2cccc(Cl)c2)c2c(N)ncnc21` [GSK2606590A], in the test on ABL1 (compound concentrations: 100 nM and 1000 nM (sheet 'Samples'), CATDS: 0.26932988266552799), the potency estimated from few doses is 1.72 µM.
As for `N#Cc1cnc2cc(-c3cnc(CNCCN4CCOCC4)s3)ccc2c1Nc1ccc(Oc2ccccc2)cc1` [GW664114X], the potency estimated from few doses in the test on ABL1 (compound concentrations: 100 nM and 1000 nM (sheet 'Samples'), CATDS: 4.8325821133258902E-2) is 1.13 µM; with FYN (CATDS: 5.3110051753070202E-2), 0.831 µM; with HCK (CATDS: 0.211931822213385) it was 0.0691 µM; in the test on LCK (compound concentrations: 100 nM and 1000 nM (sheet 'Samples'), CATDS: 5.7694634687651798E-2), 0.657 µM; in the test with YES1 (compound concentrations: 100 nM and 1000 nM (sheet 'Samples'), CATDS: 7.4593421105350805E-2), 0.361 µM.
Consider `Cl.Cn1c(=O)c(Cc2ccc(F)cc2F)cc2cnc(NC3CCOCC3)nc21` [RO3308757-001], for which the potency estimated from few doses in the test with ABL1 (setting [1]) was 1.76 µM; in the test on ABL2 (setting [1]) it was 0.513 µM; in the test with BCR (setting [1]), 0.477 µM; in the test with CLK1 it was 0.779 µM; with CLK4, 1.11 µM; in the test on GAK (setting [1]), 0.434 µM. Further, the potency estimated from few doses in the test on LCK (setting [1]) is 1.22 µM; with Q6ZSR9, 1.84 µM; in the test with RET (setting [1]), 0.877 µM; in the test with YES1 (setting [1]) it was 0.805 µM.
Turning to `Cc1ccc(O)cc1Nc1ccnc2ccc(C(C)(C)C)cc12` [GW856805X], the potency estimated from few doses in the test on ABL1 (compound concentrations: 100 nM and 1000 nM (sheet 'Samples'), CATDS: 2.7380804690978401E-2) was 1.4 µM; in the test with ABL2 (compound concentrations: 100 nM and 1000 nM (sheet 'Samples'), CATDS: 3.3299960088100697E-2) it was 0.317 µM; with BCR (compound concentrations: 100 nM and 1000 nM (sheet 'Samples'), CATDS: 4.5684736172067801E-2), 0.0791 µM; with FRK it was 0.0442 µM; in the test with FYN (CATDS: 4.6328072424656697E-2), 0.0755 µM; with GAK (compound concentrations: 100 nM and 1000 nM (sheet 'Samples'), CATDS: 4.7417196878279499E-2) it was 0.07 µM. The potency estimated from few doses is 0.718 µM in the test on PTK6 (compound concentrations: 100 nM and 1000 nM (sheet 'Samples'), CATDS: 2.9493928233546299E-2); 0.111 µM with RET (compound concentrations: 100 nM and 1000 nM (sheet 'Samples'), CATDS: 4.15605904174959E-2); 0.0111 µM in the test with RIPK2 (compound concentrations: 100 nM and 1000 nM (sheet 'Samples'), CATDS: 0.10546216310876699); 0.54 µM in the test with RIPK3 (CATDS: 3.0648006837875299E-2).
